Screens from PubChem.
G9a inh – inhibitors of human histone lysine methyltransferase G9a; G9a H3K9 monomethylation, AlphaScreen, 2 h; 8.8% of 350,000 active; Potency, µM (highest dose often 102 µM), hits mostly inhibitors; AID 504332; also: nearly all actives have a fitted effect of over 75% in size
Target sequence (Q96KQ7 913-1193 limits assumed): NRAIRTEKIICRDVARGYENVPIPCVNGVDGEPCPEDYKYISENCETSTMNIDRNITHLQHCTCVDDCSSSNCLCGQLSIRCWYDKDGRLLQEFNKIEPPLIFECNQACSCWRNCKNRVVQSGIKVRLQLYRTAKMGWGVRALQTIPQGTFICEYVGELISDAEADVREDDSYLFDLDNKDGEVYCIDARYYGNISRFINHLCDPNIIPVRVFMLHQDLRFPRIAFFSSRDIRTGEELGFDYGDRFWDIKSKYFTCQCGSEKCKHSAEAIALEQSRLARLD
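AlphaScreen detection with an anti-monomethyl H3K9 antibody quantified product after a 2 h room-temperature reaction containing 500 nM biotinylated H3K9 peptide, 20 µM SAM and 20 nM enzyme, which had been preincubated 15 min with compound.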
HP1b binding inh – inhibitors of HP1-beta chromodomain binding to methylated histone tails | AID 540317 | P83916 | 0.56% of 390,000 active | Potency, µM (titrated, usually from 114 µM), actives largely listed as inhibitors | AlphaScreen HP1-beta / biotin-H3K9me3 peptide binding; also: nearly all actives have a fitted effect of over 70% in size
Target sequence (P83916 whole entry, looked up): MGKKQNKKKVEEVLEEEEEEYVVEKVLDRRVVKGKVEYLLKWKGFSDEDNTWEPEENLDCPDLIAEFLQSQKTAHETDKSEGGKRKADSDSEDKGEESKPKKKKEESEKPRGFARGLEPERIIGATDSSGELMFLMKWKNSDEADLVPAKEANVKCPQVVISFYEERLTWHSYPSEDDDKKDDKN
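Compound inhibition of the preformed complex between 50 nM HP1-beta and 50 nM biotinylated H3K9me3 peptide was read by AlphaScreen. Buffer was PBS pH 7.4 with 0.01% Tween-20. Incubations ran 30 min at room temperature, with 10 ug/mL donor/acceptor beads.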
BAZ2B inh – blocks human BAZ2B; Q9UIF8; AlphaScreen BAZ2B-H3K14Ac peptide displacement; Potency, µM (highest dose often 114 µM), actives largely listed as inhibitors; 4.4% of 360,000 active; also: nearly all actives have a fitted effect of over 60% in size
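Protein-peptide AlphaScreen: BAZ2B 50 nM, b-H3K14Ac 50 nM, 1x PBS pH 7.4 + 0.01% Tween-20. Preincubation 30 min RT; cpd 30 min RT (top 110 uM); beads 20 min RT, light-protected.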
GLS inh – blocks human kidney-isoform glutaminase activity | 0.21% of 410,000 active | GLS enzymatic activity, qHTS titration | O94925 | Potency, µM (titrated, usually from 45.5 µM), usual class: inhibitors | AID 624170
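hKGA in 45 mM KH2PO4 (pH 8.2), 0.02% Tween-20 with compound, then 1mM L-Glutamine (stock as added) plus glutamate oxidase/HRP/Amplex red coupling mix. Fluorescence read initially and after 30 min at RT; signal change reflects glutamate formation.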
JMJD2A Tudor inh – blocks the human JMJD2A Tudor domain. O75164. AlphaScreen JMJD2A-Tudor / H3K4me3 peptide binding. Potency, µM (titrated, usually from 114 µM), hits mostly inhibitors. 4.4% of 390,000 active. AID 504339; also: nearly all actives have a fitted effect of over 50% in size
Numbers stand for hits; . = inactive; ? = inconclusive; / = no result shown; ! = not active in a repeat; [ ] = remark or other dose. Shown are actives, neighbours in structure and some others; about 10% of the full set was active somewhere. Calls follow the shape of the dose curve; as a rule, active = well fitted curve in the direction sought with a large enough effect; inconclusive = small, poorly fitted or top-dose-only effect, or another doubt; inactive = no such curve, though single readings can be large; an effect the other way counts as inactive or inconclusive.

SMILES	G9a inh	HP1b binding inh	BAZ2B inh	GLS inh	JMJD2A Tudor inh
CCC(C)N(C(=O)COC(=O)c1ccc(N)c([N+](=O)[O-])c1)C1CCS(=O)(=O)C1 (centres undefined)	/	/	/	.	/
COc1ccc(Cc2noc(CN3CCN(Cc4csc(C)n4)CC3)n2)cc1OC	.	.	.	.	.
CC(=O)Oc1cccc(N2C(=O)c3cccc4c([N+](=O)[O-])ccc(c34)C2=O)c1	40µM	.	.	.	.
Cn1c2ccsc2c2ncn(Cc3ccccc3F)c(=O)c21	.[12.7 µM]	.	.	.	.
Cc1cccc2cc(/C=N/Nc3ccc(C(=O)O)cc3)c(Cl)nc12	/	.	50µM	.	?
CCN(Cc1ccccc1)Cc1c(F)cccc1F	?	?	/	.	20µM
Cn1ncc(S(=O)(=O)Cc2ccccc2)c(Br)c1=O	1.5µM	/	/	/	/
O=C(NCC(c1ccc2c(c1)OCO2)N1CCN(c2ccccc2F)CC1)c1ccccc1F (centres undefined)	.	.	.	.	.
CCCOc1ccc(/C=C/C(=O)NCc2ccccc2)cc1	.	.	.	.	.
Cc1ccc2nc(-c3ccc(NC(=O)CSCC(=O)O)cc3)sc2c1	.[12.7 µM]	.	.	.	.
CCOc1ccc(NC(=O)CSc2nccn2-c2cccc(C)c2C)cc1	.	.	?	.	?
CN1CCN(c2ccc([N+](=O)[O-])cc2NC(=O)c2ccco2)CC1	.	.	.	.	.
COc1ccc(C(=O)N2CCCC(C(=O)O)C2)c2ccccc12 (centres undefined)	45µM	.	.	.	.
CCN(CC)CCCN(C(=O)c1ccc(Br)cc1)c1nc(-c2ccc(OC)cc2)cs1	/	?	50µM	.	56µM
O=C(O)CCN1C(=O)/C(=C2\C(=O)N(Cc3ccccc3Cl)c3ccccc32)SC1=S	?	/	7.9µM	/	/
O=C(Nc1cnc2ccccn2c1=O)c1ccc(Cl)cc1	.	.	.	.	.
Cc1ccccc1CCN1CCCC(CN(C)C(=O)c2ccc3ncccc3c2)C1 (centres undefined)	.	.	.	.	.
COc1ccc(-c2[nH]ncc2/C=N\NS(=O)(=O)c2ccccc2)cc1OC	50.1µM	.	.	.	.
CSC1=C(C#N)C(c2ccc(Cl)cc2)C2=C(CC(C)(C)CC2=O)N1 (centres undefined)	?	.	.	.	.
O=C(COc1ccccc1Cl)Nc1cccc(S(=O)(=O)NC2=NCCCCC2)c1	50µM	.	.	.	.
CC(C)NC(=O)N1CCN(S(=O)(=O)c2ccc3c(ccn3C)c2)CC1	.	.	.	.	.
Cc1ccc(-c2nn[nH]n2)cc1Cl	50µM	.	89µM	.	.
COc1ccc2nc3cc(Cl)ccc3c(Nc3cc(CN4CCCC4)c(O)c(CN4CCCC4)c3)c2n1	?	/	40µM	/	/
COc1ccccc1-[n+]1c(C)cc(/C=C2\Sc3ccccc3N2C)cc1C	?	.	.	.	.
O=C(Cc1ccc(Cl)cc1)NNC(=O)C1CC=CCC1C(=O)O (centres undefined)	.	/	.	/	/
SMILES	G9a inh	HP1b binding inh	BAZ2B inh	GLS inh	JMJD2A Tudor inh
NC(=S)N/N=C/c1c(O)ccc2ccccc12	/	.	2.5µM	.	56µM
Cc1ccc(S(=O)(=O)c2c(C)nn(-c3ccccc3)c2OC(=O)c2ccco2)cc1	?	.	.	.	79µM
CC(=O)Nc1sc2c(c1C(N)=O)CCCC2	.[12.7 µM]	.	.	.	.
COc1cccc(N2C(=O)CC(Nc3ccc(N4CCOCC4)cc3)C2=O)c1 (centres undefined)	.	.	.	.	?
CC1CCCC(C)N1C(=O)COC(=O)c1cncc(Br)c1 (centres undefined)	/	.	/	.	.
CCOc1ccc(C(=O)Nc2ccc3oc(-c4cccc5ccccc45)nc3c2)cc1	.	.	.	.	.
Cc1ccc(NC(=O)N2CCN(c3nnc(C)c4c(C)n(-c5ccc(Cl)cc5)nc34)CC2)c(C)c1	.	.	.	.	.
COC(=O)c1ccc(NC(=O)CC2C(=O)N(c3cccc(OC)c3)C(=O)N2Cc2ccco2)cc1 (centres undefined)	?	.	.	.	.
COc1ccc(C(=O)Nc2ccccc2C(=O)NC(Cc2c[nH]c3ccccc23)C(=O)O)cc1 (centres undefined)	?	.	79µM	.	.[11.4 µM]
CCOC(=O)c1ccc2c(c1)N(Cc1cccc(C(F)(F)F)c1)C(=O)c1ccccc1S2(=O)=O	.	.	.	.	?
O=C(NN=Cc1c(O)ccc2ccccc12)c1ccc2c(c1)OCO2	/	.	/	.	.
COc1ccc(OCC(=O)NC(=S)NNC(=O)COc2ccc(Br)cc2Cl)cc1	1.6µM	?	.	.	8.9µM
O=C(CSc1ncn[nH]1)c1ccco1	5.6µM	?	.	.	.[11.4 µM]
COc1cc(CNn2cn[nH]c2=S)cc(Br)c1OCc1ccccc1F	10µM	.	?	.	?
CCOc1ccc(C(C)NC(=S)NCc2ccc(F)cc2)cc1 (centres undefined)	/	.	.	.	.
CCOC(=O)c1c(C)[nH]c(C(=O)N2CCN(c3ccc(OC)cc3)CC2)c1C	45µM	.	40µM	.	?
Cc1cc(C(=O)CN2CCC(C)CC2)c(C)n1-c1ccccc1F	50.1µM	.	.	.	.
COC(=O)[C@H]1[C@H]2C[C@@H]3c4[nH]c5cc(OC)ccc5c4CCN3C[C@H]2C[C@@H](OC(=O)c2ccc(N)cc2)[C@@H]1OC	?	.	39.8µM	.	?
COc1ccc(-c2nc3cnc(N4CCN(C)CC4)nc3n(Cc3cccc(OC)c3)c2=O)cc1	.[0.501 µM]	/	/	/	/
NS(=O)(=O)c1ccc(N=Nc2c[nH]c(=O)c(O)c2)cc1	11.2µM	50.1µM	7.94µM	.	7.08µM
Cc1cccc(N(C)S(=O)(=O)c2nnc(NC(=O)C(C)Oc3ccccc3)s2)c1 (centres undefined)	.	.	.	.	.
COc1ccc(-c2ncccc2OC(=O)C23CC4CC(CC(C4)C2)C3)cc1OC	45µM	.	.	.	.
Cc1ccc2sc(N(CCN(C)C)C(=O)c3ccc(S(=O)(=O)N4CC(C)OC(C)C4)cc3)nc2c1C (centres undefined)	50.1µM	.	?	.	?
COc1ccc(-n2c(SCC(N)=O)nnc2-c2cccnc2)cc1	.	.	.	.	.
C#CCCc1cscc1/C=[N+](\[O-])c1ccc(C(=O)OCC)cc1	.[0.501 µM]	?	.	?	50µM
CCN1Cc2c(/C=C/c3ccccc3)nc3ccc(OC)cc3c2N(c2cccc(Cl)c2)C1	13µM	.	?	.	.
COC(=O)CC1Oc2ccccc2-n2cc(-c3ccc(F)cc3)nc21 (centres undefined)	.	.	.	.	.
